Screens (PubChem BioAssay)
Rab9 promoter act – Rab9 promoter activation. hit rate 2.8% among 320,000. Huh7 Rab9 promoter-luciferase reporter, luminescence, 24 h. AID 485297. Potency, µM (doses to about 9.22 µM), usual class: activators; note: nearly all actives have a fitted effect of over 60% in size
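Rab9 promoter-driven luciferase in stably transfected Huh7 cells; 1500 cells/well rested 2 h, exposed to compound in DMSO for 24 h at 37 °C, 5% CO2. Luminescence read 10 min after adding luciferase reagent at ambient temperature.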
uPA generation – blocks generation of uPA at the cell surface; cell surface uPA generation assay, qHTS; Potency, µM (doses to about 38.3 µM), hits mostly inhibitors; hit rate 0.31% among 330,000; AID 540303; active = well fitted inhibition curve with a large enough effect; inconclusive = small, poorly fitted or top-dose-only effect; inactive = no such curve, though single readings can be large or run the other way; tested in mouse RAW 264.7 cells; note: nearly all actives have a fitted effect of over 55% in size
NPC1 prom act – NPC1 promoter activation; Huh7 NPC1 promoter luciferase reporter, 24 h; Potency, µM (titrated, usually from 9.22 µM), actives largely listed as activators; hit rate 2.4% among 320,000; AID 485313; note: nearly all actives have a fitted effect of over 60% in size
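In 1536-well qHTS, Huh7 cells harboring an NPC1 promoter–luciferase construct received compound for 24 h; activation was quantified by luminescence following luciferase reagent addition.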
FLuc modulator – inhibits or activates purified firefly luciferase, miR-21 counter-screen; purified FLuc, Km substrates, luminescence inhibition; hit rate 6.9% among 360,000; P08659; AID 588342; Potency, µM (doses to about 57.5 µM), most hits filed as inhibitors; note: nearly all actives have a fitted effect of over 55% in size
Target sequence (P08659 whole entry, looked up): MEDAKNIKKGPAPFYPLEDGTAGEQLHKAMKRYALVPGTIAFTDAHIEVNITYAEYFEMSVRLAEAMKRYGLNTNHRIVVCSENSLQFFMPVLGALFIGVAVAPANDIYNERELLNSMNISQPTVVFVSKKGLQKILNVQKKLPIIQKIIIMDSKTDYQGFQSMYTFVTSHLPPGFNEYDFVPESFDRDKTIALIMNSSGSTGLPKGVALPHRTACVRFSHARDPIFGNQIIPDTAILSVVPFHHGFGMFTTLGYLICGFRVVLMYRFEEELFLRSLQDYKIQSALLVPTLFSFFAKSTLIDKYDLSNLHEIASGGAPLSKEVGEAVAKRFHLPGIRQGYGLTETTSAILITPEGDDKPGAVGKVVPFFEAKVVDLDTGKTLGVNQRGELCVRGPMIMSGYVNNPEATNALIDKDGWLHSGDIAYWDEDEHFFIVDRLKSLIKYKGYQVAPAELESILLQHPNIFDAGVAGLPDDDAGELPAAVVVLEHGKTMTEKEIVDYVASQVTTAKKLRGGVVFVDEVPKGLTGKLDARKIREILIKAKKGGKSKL
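Biochemical qHTS of compounds, final roughly 60 µM downward over six points, against 10 nM purified firefly luciferase using Km concentrations of substrates (10 uM D-luciferin, 10 uM ATP) in Tris acetate pH 7.5 buffer; luminescence output.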
ELG1 genotoxic – genotoxicity induction in ELG1-luciferase HEK293T cells | HEK293T ELG1-luciferase reporter, luminescence, 16 h | Potency, µM (doses to about 46 µM), actives largely listed as activators | AID 504466 | hit rate 1.3% among 330,000; note: nearly all actives have a fitted effect of over 60% in size
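Screening used a luciferase reporter fused to human ELG1 in HEK293T cells. Luminescence was read on a CCD plate imager after 16 hr exposure and 30 min ONE-Glo incubation.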
SMN2 splice enh – increases expression of the SMN2 splice variant; HEK293 SMN2-luciferase splicing reporter, luminescence, 30-36 h; hit rate 2.8% among 210,000; AID 1458; Potency, µM (doses to about 46.1 µM), usual class: activators; note: nearly all actives have a fitted effect of over 55% in size
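HEK293 cells carry an SMN2 […]–luciferase reporter in which exon 7 inclusion puts luciferase in frame. Cells were plated 10-12 h before compound addition, then incubated 30-36 h at 37C. ONE-Glo luminescence was read; sodium butyrate at 4.5 mM final served as control.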
Hits are given with their value; . = inactive; ? = inconclusive; / = no result given. In the library only some 7.3% were active in any assay of this set; here they are far more common. Unless noted, calls come from the whole dose curve; as a rule, active = well fitted curve in the direction sought with a large enough effect; inconclusive = small, poorly fitted or top-dose-only effect, or another doubt; inactive = no such curve, though single readings can be large; an effect the other way counts as inactive or inconclusive.

SMILES	Rab9 promoter act	uPA generation	NPC1 prom act	FLuc modulator	ELG1 genotoxic	SMN2 splice enh
O=C(O)c1cc(-c2ccccc2)n[nH]1	.	.	.	.	.	.
Clc1ccc(CSc2ccc(-c3cccnc3)nn2)cc1	.	.	.	?	.	.
CC(=O)c1c(C)nc2sc3c(=N)n(N)cnc3c2c1-c1ccc(Cl)cc1	.	.	.	.	.	.
COc1cc(/C=N/Nc2ccccc2C(F)(F)F)ccc1O	?	.	.	13µM	.	/
C/C(Cn1nnc([N+](=O)[O-])n1)=N\NC(=O)c1ccc(O)cc1O	.	.	.	?	.	.
O=C1C(c2cc(=O)c3ccccc3[nH]2)=C(O)c2ccccc21	2.2µM	.	1.6µM	0.76µM	8.2µM	1µM
CCOc1ccc(CNC(=O)c2ccc(NC(=O)c3nsc4ccccc34)cc2)cc1	/	/	/	7.6µM	/	/
Cc1ccc(CN(Cc2ccco2)C(=O)COc2ccccc2C)cc1	/	/	/	.	/	.
COc1ccc(C(=O)Nn2c(SCC(=O)c3ccc(Cl)cc3)nc3ccccc3c2=O)cc1	0.5µM	/	0.45µM	4.8µM	?	.
Cc1cc(F)ccc1S(=O)(=O)N1CCCOC1CNC(=O)C(=O)NC1CC1 (configuration not stated)	.	.	.	.	.	/
CC(NC(=O)CSc1nc(-c2ccccc2F)nc2cc(=O)[nH]n12)c1nc2ccccc2n1C (configuration not stated)	/	/	/	.	/	/
COc1ccc(NC(=O)Cn2cc(C(=O)c3ccccc3)c(=O)c3cc(OC)ccc32)c(OC)c1	/	/	/	.	/	.
COc1ccc(C(=O)Nc2ccccc2C(=O)O)cc1NC(=O)C(c1ccccc1)c1ccccc1	.	.	.	13µM	.	/
O=C(O)CCCn1cc(NC(=O)c2sc3ccccc3c2Cl)cn1	.	.	.	26.9µM	.	/
O=C(COc1ccc(Cl)cc1)Nc1ccc(Cl)cn1	?	.	?	12µM	?	/
Cc1nc(C)c(C(=O)Nc2ncc([N+](=O)[O-])s2)o1	?	.	?	1.9µM	?	0.891µM
COc1ccc(C(=O)Nn2c(SCC(=O)NC3CCCCC3)nc3ccccc3c2=O)cc1	4µM	/	3.5µM	1.9µM	?	.
Fc1cccc(CNc2ncnc3ccc(-c4cccc(Cl)c4)cc23)c1	.	/	.	.	/	/
C/C(C/C(C)=C1/SC(=S)NC1=O)=C1\SC(=S)NC1=O	.	.	.	27µM	.	.
CCc1ccc(-n2c(=O)c3c4c(sc3n(CC(=O)c3ccc(Br)cc3)c2=O)CCC4)cc1	/	/	/	.	/	.
CC(=O)/C(=C/c1ccccc1)C(=O)Nc1ccccc1C	.	2.8µM	.	.	.	.
Cc1ccc(NC(=O)c2ccco2)nc1	/	.	/	/	/	/
CC(=O)C1(C)CC2(CC(C)(C)OC2=O)C(=O)O1 (configuration not stated)	/	/	/	/	/	.
Cc1nc(Nc2nc3ccccc3o2)nc(C)c1C	?	.	1µM	8.5µM	?	5.6µM
O=[N+]([O-])c1cccc(C=NNc2ccc3ccccc3n2)c1O	/	.	/	/	/	/
SMILES	Rab9 promoter act	uPA generation	NPC1 prom act	FLuc modulator	ELG1 genotoxic	SMN2 splice enh
O=[N+]([O-])c1cccc(-c2noc(-c3ccco3)n2)c1	2.5µM	.	3.5µM	9.5µM	?	/
C/C(=N\N=C\c1ccc(N(C)C)cc1)c1cccc([N+](=O)[O-])c1	2.8µM	.	3.5µM	2.1µM	?	14µM
COCc1cc(C)n(CC(=O)Nc2cccc(C(C)=O)c2)c(=O)c1C#N	/	/	/	.	/	.
Cc1nn(CC(=O)NCc2cccc(Br)c2)c(=O)c2c1sc1ccccc12	/	/	/	.	/	/
Cc1csc(NC(=O)c2sc3nc(-c4cccs4)ccc3c2N)n1	.	.	.	3.8µM	?	.
NNC(=O)c1ccc(OCC2CC(c3ccc(Cl)cc3)=NO2)cc1 (configuration not stated)	.	.	.	8.5µM	?	/
COc1cc(OC)cc(C(=O)Nc2ccc(S(=O)(=O)Nc3onc(C)c3C)cc2)c1	/	/	/	?	/	.
CCOC(=O)c1sc(-c2ccccc2)nc1C	.	.	.	13.5µM	?	.
Cc1cc(C)c2c(NC(=S)NC(=O)c3ccccc3)nn(C)c2n1	.	.	.	.	.	.
C/C(CC(=O)Nc1ccc(N(C)C)cc1)=N\NC(=O)c1ccccc1O	.	.	.	12µM	.	/
